According to PubChem BioAssay (NCATS):
Results filed as inconclusive are left out. Where a call stands in place of a potency, no number is given. Activity calls are given as the source filed them. Unless noted, calls follow the shape of the dose curve; as a rule, active = well fitted inhibition curve with a large enough effect; inconclusive = small, poorly fitted or top-dose-only effect; inactive = no such curve, though single readings can be large or run the other way.
Potency is read from the fitted curve at half-maximal effect.

Assay: S16 Schwann cell PMP22 intronic element firefly luciferase assay (AID 624032); also: nearly all actives have a fitted effect of over 30% in size
Details: S16 rat Schwann cells, PMP22 element FLuc, 24 h; series mostly up to 57.5 µM
In short: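 Rat S16 Schwann cells stably carrying firefly luciferase driven by a PMP22 intronic element, in 10% FBS, treated 24 h at 37 C. ONE-Glo luminescence normalized to PTC124 control and DMSO (0%); curves classed by r2, magnitude and activity.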
With `O=c1oc2cc(O)ccc2s1` the Potency was “inactive”. In the case of `CN(c1nccc(=O)[nH]1)C1CCN(c2nc3ccccc3n2Cc2ccc(F)cc2)CC1`, the Potency is reported as “inactive”. For `CC1(C)CCC(C)(C)c2cc(NC(=O)c3ccc(C(=O)O)cc3)ccc21`, the Potency was 114 nM (active). In the case of `CCCCc1ccc2nc(NC(=O)OC)[nH]c2c1`, the Potency is reported as “inactive”. For `CCC[C@@H]1C[C@@H](C(=O)N[C@@H]([C@H]2O[C@H](SC)[C@H](O)[C@@H](O)[C@H]2O)[C@@H](C)O)N(C)C1`, the Potency was “inactive”. For `CNC[C@@H](O)[C@@H](O)[C@H](O)[C@H](O)CO`, the Potency was “inactive”. With `NNc1nncc2ccccc12` the Potency was “inactive”. In the case of `Oc1ccc(OCc2ccccc2)cc1`, the Potency is reported as “inactive”. With `O=C(O)c1cccnc1Nc1cccc(C(F)(F)F)c1` the Potency was “inactive”. In the case of `O=C(O)CCNC(=O)c1ccc(N=Nc2ccc(O)c(C(=O)O)c2)cc1`, the Potency is reported as “inactive”. In the case of `O=C(NCC1CCCCN1)c1cc(OCC(F)(F)F)ccc1OCC(F)(F)F` (stereo not given), the Potency is reported as “inactive”. In the case of `CC(C)(S)[C@@H](N)C(=O)O`, the Potency is reported as “inactive”. In the case of `Cc1cc(=O)c2c(O)c3c(O)cc(=O)c4c3c3c(cc(O)c1c23)C(C)(C)C=4O`, the Potency is reported as “inactive”. In the case of `Cc1cc2cc3c(C)cc(=O)oc3c(C)c2o1`, the Potency is reported as “inactive”. With `O=C1c2ccccc2-c2n[nH]c3cccc1c23` the Potency was “inactive”.

Assay: S16 Schwann cell PMP22 intronic element beta-lactamase assay (AID 624044; calls by dose curve; also: nearly all actives have a fitted effect of over 15% in size)
Details: S16 rat Schwann cells, PMP22 element beta-lactamase FRET, 24 h; series mostly up to 38.3 µM
In short: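 Rat S16 Schwann cells with beta-Lac driven by a PMP22 intronic element, compound-treated 24 h at 37 °C. LiveBLAzer FRET B/G read: 460 nm normalized to potassium clavulanate vs DMSO; 535 nm FRET as viability; concentration-effect curves classified.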
In the case of `CCCCN(CCCC)CCC(O)c1cc2c(Cl)cc(Cl)cc2c2cc(C(F)(F)F)ccc12` (stereo not given), the Potency is reported as “inactive”. In the case of `O=c1oc2cc(O)ccc2s1`, the Potency is reported as “inactive”. In the case of `CN(c1nccc(=O)[nH]1)C1CCN(c2nc3ccccc3n2Cc2ccc(F)cc2)CC1`, the Potency is reported as “inactive”. In the case of `CC(C)c1ccc2oc3nc(N)c(C(=O)O)cc3c(=O)c2c1`, the Potency is reported as “inactive”. With `CC1(C)CCC(C)(C)c2cc(NC(=O)c3ccc(C(=O)O)cc3)ccc21` the Potency was “inactive”. In the case of `CCCCc1ccc2nc(NC(=O)OC)[nH]c2c1`, the Potency is reported as 239 nM (active). With `CCC[C@@H]1C[C@@H](C(=O)N[C@@H]([C@H]2O[C@H](SC)[C@H](O)[C@@H](O)[C@H]2O)[C@@H](C)O)N(C)C1` the Potency was “inactive”. With `CNC[C@@H](O)[C@@H](O)[C@H](O)[C@H](O)CO` the Potency was “inactive”. With `COC1=C(OC)C(=O)C(CCCCCCCCCCO)=C(C)C1=O` the Potency was “inactive”. With `Oc1ccc(OCc2ccccc2)cc1` the Potency was 6730 nM (active). For `Cc1c(OCC(F)(F)F)ccnc1CS(=O)c1nc2ccccc2[nH]1` (stereo not given), the Potency was “inactive”. For `O=C(NCC1CCCCN1)c1cc(OCC(F)(F)F)ccc1OCC(F)(F)F` (stereo not given), the Potency was “inactive”. For `CC(C)(S)[C@@H](N)C(=O)O`, the Potency was “inactive”. In the case of `Cc1cc2cc3c(C)cc(=O)oc3c(C)c2o1`, the Potency is reported as “inactive”. In the case of `O=C1c2ccccc2-c2n[nH]c3cccc1c23`, the Potency is reported as “inactive”.
